This passage reports inhibition results from PubChem BioAssay.

The list shows a part of the results. Unmarked numbers belong to inactive results. Calls of active or inactive are those of the source.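 The calls were made as follows: active = mean inhibition above a cutoff equal to the average over all tested compounds plus one standard deviation (cut at about 70% in these data); inactive = the rest.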

The nature of the test: nonselective effects on VP16 transactivation – cell-based, luminescence, CHO-S, high throughput, counter-screen for NR2E3 agonist project, confirmation (AID 624379).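 Also: luciferase from a UAS reporter driven by GAL4-VP16 transactivation; 0% = DMSO with VP16-transfected cells and 100% = DMSO with cells lacking VP16; higher means less reporter light so more repression of VP16 activity.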 The note with it: CHO-S GAL4-VP16 luciferase reporter, at 3.98 µM, hits give high values.
One may read the inhibition as the change of the read-out against control, counted positive when it falls. As for `COc1ccc(Nc2ncnc3ccc(Br)cc23)c(OC)c1`, the inhibition is 75.5% (active).

As for `CCOc1cc(/C=C(/C#N)c2ccc(Cl)cc2)cc(Cl)c1OCC(=O)O`, the inhibition is 77.7% (active).

On to `CC(C)(C)c1ccc(Oc2ccc(N)cc2)cc1`, for which the inhibition was 71.6% (active).

Take `C=CCn1c(C)cc(C2=NNC(=NCC)SC2)c1C`: the inhibition was 73% (active).

As to `Cc1ccsc1C(=O)OCC(=O)c1cc(C)n(CC2CCCO2)c1C` (configuration not stated), the inhibition is 50.3%.

For `Cc1ccc(C)c(S(=O)(=O)N2CCN(c3ncnc4sccc34)CC2)c1`, the inhibition is 82.7% (active).

In the case of `Cc1oc2c(F)c(F)c(F)c(F)c2c1S(=O)(=O)Nc1cccc(C(F)(F)F)c1`, the inhibition is 93.3% (active).

With `Cc1[nH]c(=O)c(C(=O)/C=C/c2ccccc2)c2c1CCCC2`, the inhibition was 48%.

`CC(=O)N1CCCc2cc(S(=O)(=O)N3CCCC(C(=O)N4CCN(c5cccc(Cl)c5)CC4)C3)ccc21` (configuration not stated): the inhibition is 70.2%.

With `OCCCNc1nccc(-c2cc(Nc3cccc(Cl)c3)ncn2)n1`, the inhibition was 93.9% (active).

As to `O=C(Nc1ccc2c(c1)OCCO2)C1CCCC1`, the inhibition was 13.8%.

In the case of `CC[C@H]1CN2CCc3cc(OC)c(OC)cc3[C@@H]2C[C@@H]1C[C@H]1NCCc2cc(OC)c(OC)cc21`, the inhibition was 99.2% (active).
